Measurements as given in the supplement of paper PMC11732987, “Enantioselective OTUD7B fragment discovery through chemoproteomics screening and high-throughput optimisation” (Communications Chemistry, 2025).
Values without a mark were called inactive.

Key:
Assay in all cases: log2 ratio of Biotin-Ahx-Ub-VS probe labelling (fragment/DMSO); higher = less target engagement (more negative = stronger competition), active = hit call of the paper (q ≤ 0.05, log2 ratio ≤ -1)
Conditions in all cases: compound concentration: 200 uM; treatment time: 3 h
OTUD6B = target: T1, OTUD6B (UniProt Q8N6M0)
T1 sequence (whole entry): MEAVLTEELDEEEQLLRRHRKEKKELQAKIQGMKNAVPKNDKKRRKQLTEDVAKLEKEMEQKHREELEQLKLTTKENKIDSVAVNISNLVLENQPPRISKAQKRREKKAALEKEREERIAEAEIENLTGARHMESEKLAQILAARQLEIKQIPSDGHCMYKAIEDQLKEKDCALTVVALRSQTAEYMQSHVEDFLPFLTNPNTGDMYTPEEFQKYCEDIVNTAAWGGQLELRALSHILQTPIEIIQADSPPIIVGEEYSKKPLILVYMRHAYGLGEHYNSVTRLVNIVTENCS
Method in brief: (§1)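 Labelling with Biotin-Ahx-Ub-VS (0.5 µM final, 1 h) followed a 3 h triplicate treatment of HEK293T lysate (495 µg per sample, Tris/CHAPS/IGEPAL buffer with protease inhibitors) with fragment at 200 µM or vehicle. Labelled DUBs were NeutrAvidin-enriched, digested with LysC and trypsin, and run by diaPASEF LC-MS/MS. The values, average log2 fragment/vehicle ratios by unpaired t-test, come from global-median-normalised Spectronaut label-free quantities. Proteins with ≥2 unique peptides were used.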

OTUD7B = target: T2, OTUD7B (UniProt Q6GQQ9)
T2 sequence (whole entry): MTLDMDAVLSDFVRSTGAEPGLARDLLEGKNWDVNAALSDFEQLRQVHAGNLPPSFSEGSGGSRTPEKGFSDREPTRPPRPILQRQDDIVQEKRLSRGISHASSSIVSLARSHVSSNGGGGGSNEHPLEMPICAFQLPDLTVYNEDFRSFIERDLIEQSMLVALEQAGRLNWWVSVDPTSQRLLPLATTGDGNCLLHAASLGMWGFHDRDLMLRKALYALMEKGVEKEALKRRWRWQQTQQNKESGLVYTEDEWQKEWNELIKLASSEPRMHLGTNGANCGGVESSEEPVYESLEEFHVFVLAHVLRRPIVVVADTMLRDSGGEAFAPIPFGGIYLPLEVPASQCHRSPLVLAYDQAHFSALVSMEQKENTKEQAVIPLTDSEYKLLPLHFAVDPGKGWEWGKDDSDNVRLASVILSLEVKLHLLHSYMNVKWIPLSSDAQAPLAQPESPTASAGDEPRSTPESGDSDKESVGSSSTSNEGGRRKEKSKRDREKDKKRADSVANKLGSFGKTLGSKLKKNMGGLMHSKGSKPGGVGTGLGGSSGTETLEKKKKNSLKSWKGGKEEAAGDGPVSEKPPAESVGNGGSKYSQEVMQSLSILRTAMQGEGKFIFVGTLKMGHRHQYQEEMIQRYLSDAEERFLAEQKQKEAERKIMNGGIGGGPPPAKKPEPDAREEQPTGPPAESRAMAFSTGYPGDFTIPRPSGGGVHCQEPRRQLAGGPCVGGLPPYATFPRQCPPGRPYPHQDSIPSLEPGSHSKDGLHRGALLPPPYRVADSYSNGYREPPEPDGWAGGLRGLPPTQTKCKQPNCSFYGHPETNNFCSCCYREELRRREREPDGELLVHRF
Method in brief: as §1

PRPF8 = PRPF8 (UniProt Q6P2Q9)
Method in brief: as §1

PSMD7 = target: T3, PSMD7 (UniProt P51665)
T3 sequence (whole entry): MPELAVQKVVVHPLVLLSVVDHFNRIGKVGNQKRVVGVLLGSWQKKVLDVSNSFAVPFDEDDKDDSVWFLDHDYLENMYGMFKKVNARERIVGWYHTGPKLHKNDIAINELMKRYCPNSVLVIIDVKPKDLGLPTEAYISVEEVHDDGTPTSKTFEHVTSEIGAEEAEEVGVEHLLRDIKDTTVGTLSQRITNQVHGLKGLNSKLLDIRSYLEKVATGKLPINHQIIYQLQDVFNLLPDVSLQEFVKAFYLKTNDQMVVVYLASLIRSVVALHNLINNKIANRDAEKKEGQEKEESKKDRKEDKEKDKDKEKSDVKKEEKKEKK
Method in brief: as §1

UCHL1 = UCHL1 (UniProt P09936)
Method in brief: as §1

UCHL3 = target: T4, UCHL3 (UniProt P15374)
T4 sequence (whole entry): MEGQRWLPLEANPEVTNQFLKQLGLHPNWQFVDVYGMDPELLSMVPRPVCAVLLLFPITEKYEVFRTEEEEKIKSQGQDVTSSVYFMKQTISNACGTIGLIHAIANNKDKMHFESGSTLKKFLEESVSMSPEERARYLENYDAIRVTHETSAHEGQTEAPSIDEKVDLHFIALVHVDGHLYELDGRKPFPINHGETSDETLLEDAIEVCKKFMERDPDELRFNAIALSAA
Method in brief: as §1

UCHL5 = target: T5, UCHL5 (UniProt Q9Y5K5)
T5 sequence (whole entry): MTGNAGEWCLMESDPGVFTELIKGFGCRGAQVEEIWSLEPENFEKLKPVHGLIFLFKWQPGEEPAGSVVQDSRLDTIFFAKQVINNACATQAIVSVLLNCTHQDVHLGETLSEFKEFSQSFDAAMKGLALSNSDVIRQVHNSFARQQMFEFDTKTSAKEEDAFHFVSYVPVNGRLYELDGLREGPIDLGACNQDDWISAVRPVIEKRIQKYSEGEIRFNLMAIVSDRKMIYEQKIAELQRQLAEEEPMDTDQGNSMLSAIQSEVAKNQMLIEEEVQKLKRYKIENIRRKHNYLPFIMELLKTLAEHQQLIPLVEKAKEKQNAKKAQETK
Method in brief: as §1

USP10 = USP10 (UniProt Q14694)
Method in brief: as §1

USP15 = target: T6, USP15 (UniProt Q9Y4E8)
T6 sequence (whole entry): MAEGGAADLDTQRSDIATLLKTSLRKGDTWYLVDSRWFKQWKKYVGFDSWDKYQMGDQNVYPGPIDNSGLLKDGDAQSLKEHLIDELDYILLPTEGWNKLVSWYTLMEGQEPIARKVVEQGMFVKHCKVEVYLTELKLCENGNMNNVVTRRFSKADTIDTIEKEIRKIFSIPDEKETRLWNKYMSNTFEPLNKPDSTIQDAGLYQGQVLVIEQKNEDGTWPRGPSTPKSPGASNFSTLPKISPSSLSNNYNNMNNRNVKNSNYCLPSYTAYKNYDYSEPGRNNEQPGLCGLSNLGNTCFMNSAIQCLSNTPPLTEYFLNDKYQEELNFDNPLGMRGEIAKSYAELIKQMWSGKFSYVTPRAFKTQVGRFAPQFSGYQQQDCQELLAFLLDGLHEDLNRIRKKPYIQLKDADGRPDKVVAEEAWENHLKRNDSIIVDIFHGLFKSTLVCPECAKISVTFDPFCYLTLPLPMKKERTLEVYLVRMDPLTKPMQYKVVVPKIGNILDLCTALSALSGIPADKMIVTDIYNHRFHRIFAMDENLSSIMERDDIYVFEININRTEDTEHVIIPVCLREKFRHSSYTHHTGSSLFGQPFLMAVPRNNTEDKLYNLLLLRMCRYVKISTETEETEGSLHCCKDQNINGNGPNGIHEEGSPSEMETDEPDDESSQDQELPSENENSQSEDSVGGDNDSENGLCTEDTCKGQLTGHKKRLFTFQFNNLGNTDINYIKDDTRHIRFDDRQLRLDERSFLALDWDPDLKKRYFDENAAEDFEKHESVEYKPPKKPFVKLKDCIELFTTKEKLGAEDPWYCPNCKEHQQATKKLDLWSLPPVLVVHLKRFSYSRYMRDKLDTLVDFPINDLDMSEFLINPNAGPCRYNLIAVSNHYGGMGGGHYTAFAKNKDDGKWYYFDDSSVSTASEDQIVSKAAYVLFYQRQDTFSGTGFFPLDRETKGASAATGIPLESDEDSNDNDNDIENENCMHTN
Method in brief: as §1

USP16 = USP16 (UniProt Q9Y5T5)
Method in brief: as §1

Sequence of USP10 (Q14694 whole entry): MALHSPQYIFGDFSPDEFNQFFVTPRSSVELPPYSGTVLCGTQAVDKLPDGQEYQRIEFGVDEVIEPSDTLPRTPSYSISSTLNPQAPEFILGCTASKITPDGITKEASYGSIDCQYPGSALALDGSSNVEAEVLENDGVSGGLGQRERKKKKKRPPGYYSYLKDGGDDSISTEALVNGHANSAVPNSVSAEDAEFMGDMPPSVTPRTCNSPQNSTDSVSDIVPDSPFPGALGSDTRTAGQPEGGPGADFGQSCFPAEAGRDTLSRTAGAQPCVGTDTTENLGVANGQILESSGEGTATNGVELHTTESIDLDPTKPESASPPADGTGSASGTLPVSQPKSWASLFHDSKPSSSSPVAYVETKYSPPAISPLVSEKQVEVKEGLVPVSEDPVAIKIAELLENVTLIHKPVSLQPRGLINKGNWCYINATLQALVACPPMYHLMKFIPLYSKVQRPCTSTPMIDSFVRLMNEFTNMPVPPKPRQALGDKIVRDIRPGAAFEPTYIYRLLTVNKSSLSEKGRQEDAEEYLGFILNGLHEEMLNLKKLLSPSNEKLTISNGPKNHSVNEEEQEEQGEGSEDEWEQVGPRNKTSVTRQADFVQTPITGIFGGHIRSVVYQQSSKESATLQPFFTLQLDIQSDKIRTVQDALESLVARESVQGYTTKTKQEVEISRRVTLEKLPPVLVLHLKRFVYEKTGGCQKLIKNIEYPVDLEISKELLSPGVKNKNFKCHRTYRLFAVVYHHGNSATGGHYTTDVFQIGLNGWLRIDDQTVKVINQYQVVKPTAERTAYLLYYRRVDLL
Sequence of USP16 (Q9Y5T5 whole entry, looked up): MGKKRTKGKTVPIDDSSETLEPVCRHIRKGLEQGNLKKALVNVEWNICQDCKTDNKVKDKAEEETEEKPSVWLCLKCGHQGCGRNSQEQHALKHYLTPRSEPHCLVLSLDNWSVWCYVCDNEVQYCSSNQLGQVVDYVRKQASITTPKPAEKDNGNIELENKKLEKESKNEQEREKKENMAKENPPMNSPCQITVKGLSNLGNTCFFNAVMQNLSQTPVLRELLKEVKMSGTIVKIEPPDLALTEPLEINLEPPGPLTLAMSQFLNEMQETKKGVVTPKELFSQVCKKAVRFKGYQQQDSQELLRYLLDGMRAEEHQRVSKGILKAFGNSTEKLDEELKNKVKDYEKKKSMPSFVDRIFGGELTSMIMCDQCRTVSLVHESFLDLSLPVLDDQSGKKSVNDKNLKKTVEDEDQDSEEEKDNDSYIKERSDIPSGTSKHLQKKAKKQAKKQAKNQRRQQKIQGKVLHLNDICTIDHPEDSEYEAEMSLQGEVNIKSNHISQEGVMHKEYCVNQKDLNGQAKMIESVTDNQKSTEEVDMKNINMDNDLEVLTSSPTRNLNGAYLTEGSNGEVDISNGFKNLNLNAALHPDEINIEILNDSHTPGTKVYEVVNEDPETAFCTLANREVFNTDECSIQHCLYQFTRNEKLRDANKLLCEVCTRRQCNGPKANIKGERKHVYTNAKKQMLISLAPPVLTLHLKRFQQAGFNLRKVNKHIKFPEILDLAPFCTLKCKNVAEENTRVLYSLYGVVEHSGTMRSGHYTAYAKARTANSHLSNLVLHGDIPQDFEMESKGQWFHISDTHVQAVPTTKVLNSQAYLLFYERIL
Sequence of UCHL1 (P09936 whole entry, looked up): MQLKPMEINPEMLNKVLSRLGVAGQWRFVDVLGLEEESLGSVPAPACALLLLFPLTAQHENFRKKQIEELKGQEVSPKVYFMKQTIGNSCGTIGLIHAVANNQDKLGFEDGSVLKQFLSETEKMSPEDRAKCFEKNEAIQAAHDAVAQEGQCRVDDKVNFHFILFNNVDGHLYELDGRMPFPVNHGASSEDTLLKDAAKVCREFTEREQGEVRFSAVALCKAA

N#Cc1ccc(Cl)cc1NC(=O)CCl
log2 ratio of Biotin-Ahx-Ub-VS probe labelling (OTUD6B): -0.0498
log2 ratio of Biotin-Ahx-Ub-VS probe labelling (OTUD7B): -1.73 (active)
log2 ratio of Biotin-Ahx-Ub-VS probe labelling (PRPF8): 0.00848
log2 ratio of Biotin-Ahx-Ub-VS probe labelling (PSMD7): -0.0625
log2 ratio of Biotin-Ahx-Ub-VS probe labelling (UCHL1): -1.01 (active)
log2 ratio of Biotin-Ahx-Ub-VS probe labelling (UCHL3): 0.385
log2 ratio of Biotin-Ahx-Ub-VS probe labelling (UCHL5): 0.0193
log2 ratio of Biotin-Ahx-Ub-VS probe labelling (USP10): -0.153
log2 ratio of Biotin-Ahx-Ub-VS probe labelling (USP15): -0.0346
log2 ratio of Biotin-Ahx-Ub-VS probe labelling (USP16): -0.655
